# Screening data (PubChem)
# 14-3-3g Raf – modulators of 14-3-3 gamma protein binding, primary screen, biochemical, fluorescence polarization; FP, 14-3-3gamma / TMR-pS259-Raf peptide binding; 160,000 tested, 0.19% active; AID 422, 2006; inhibition, % at 40 µM; in the data active = inhibition above about 30%;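 note: 0% = protein plus tracer without compound and 100% = blank with tracer alone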
# Target sequence (P61981 whole entry, looked up): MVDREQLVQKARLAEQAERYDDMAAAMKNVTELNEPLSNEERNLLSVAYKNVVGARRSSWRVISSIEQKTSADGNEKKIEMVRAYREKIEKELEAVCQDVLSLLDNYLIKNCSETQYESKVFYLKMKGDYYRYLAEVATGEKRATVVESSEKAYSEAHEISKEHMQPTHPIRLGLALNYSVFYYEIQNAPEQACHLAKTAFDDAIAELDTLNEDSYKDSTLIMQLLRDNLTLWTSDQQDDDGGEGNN
# * = called active by the depositor; + = active, no number. Shown is part of a subset that was picked to be rich in hits.
SMILES,14-3-3g Raf
COC(=O)C1=C(C)NC(=O)C1,-2
Cc1ccccc1NS(=O)(=O)c1ccc2[nH]cc(C(=O)NCc3ccccc3)c(=O)c2c1,-29
CSc1nnc2c3cc(F)ccc3n(Cc3ccccc3)c2n1,113*
CCSc1nnc2c(n1)OC(c1ccc(C)cc1)Nc1ccccc1-2 (centres undefined),5
CCC(=O)Nc1nnc(-c2ccc(Br)cc2)s1,7
N[C@@H](Cc1ccc(O)c(O)c1)C(=O)O,-7
O=C(CSc1nc2c(c(=O)n1-c1ccc(Cl)cc1)SCC2)N1CCCCC1,-12
Cc1cccc(NC(=O)CSc2nc3c(c(=O)n2-c2ccccc2)SCC3)c1,-20
O=C(CSc1nc2ccsc2c(=O)n1-c1ccc(Br)cc1)Nc1ccccc1Cl,-7
O=C(CN1CCN(S(=O)(=O)c2ccc(Cl)cc2)CC1)Nc1ccccc1C(F)(F)F,-2
CCOc1cc2c(cc1OCC)C(c1ccccc1)N(c1ccc(OC)cc1)C(=O)C2 (centres undefined),-9
CN(c1ccc(Br)cc1)S(=O)(=O)c1ccc2[nH]cc(C(=O)NCc3ccccn3)c(=O)c2c1,147*
COc1ccccc1NC(=O)c1coc(=O)c2ccccc12,-7
CCc1nc(SCC(=O)NC(C)c2ccccc2)n[nH]1 (centres undefined),-5
O=C(C1CCC1)N1CCc2cc(S(=O)(=O)NCCCN3CCN(c4ccccc4F)CC3)ccc21,31*
Cc1ccc(C(=O)NCCNC(=O)c2ccncc2)cc1,0
Oc1ccc2ccccc2c1C=Nc1cccn2cc(-c3ccccc3)nc12,93*
Cc1c(C(=O)Nc2c(C)n(C)n(-c3ccccc3)c2=O)cccc1[N+](=O)[O-],-3
Cc1ccc(C2N=C(c3ccc4c(c3)OCO4)CC(c3cc(Br)ccc3O)N2)cc1 (centres undefined),1
O=C(O)CCCNc1cc(N2CCC3(CC2)OCCO3)c2noc3c2c1C(=O)c1ccccc1-3,-52
CCOC(=O)C1=C(C)NC2=C(C(=O)CC(c3ccc(OC)c(OC)c3)C2)C1c1ccccc1C (centres undefined),-12
COc1cc(C(=O)N2N=C(c3ccc(C)cc3)CC2c2ccc(Br)cc2)cc(OC)c1OC (centres undefined),1
O=C(CCCn1c(=O)[nH]c2cc(Cl)ccc2c1=O)NCc1ccc2c(c1)OCO2,-8
O=C(NCc1cccnc1)c1cc2nc(-c3ccco3)cc(C(F)(F)Cl)n2n1,2
Cc1ccc2[nH]c(=O)cc(C)c2c1,-8
SMILES,14-3-3g Raf
Cc1cccc(NC(=O)COc2cc(C)c(Cl)c(C)c2)n1,7
CC(=O)N1c2ccc(S(=O)(=O)CCC(=O)NCc3ccccc3)cc2CC1C (centres undefined),20
C=Cc1c(C)c2cc3[nH]c(cc4nc(cc5nc(cc1[nH]2)C(C)=C5CCC(=O)O)C(CCC(=O)O)=C4C)c(C)c3C=C,+
NC(=O)c1ccc(N2CCCCC2)c(N2C(=O)CCC2=O)c1,-1
O=C(Nc1ccc(-c2nc3ncccc3o2)cc1)c1ccccc1Br,-30
Fc1cccc(C2C=C(c3ccc(Cl)cc3)Nc3nnnn32)c1 (centres undefined),-1
CCOC(=O)SC1=N/C(=C\c2ccc(N(C)C)cc2)C(=O)S1,-63
COc1ccccc1-n1c(C)nc2cc(C(=O)O)ccc21,40*
O=[N+]([O-])c1ccc(N2CCN(S(=O)(=O)c3ccc(Cl)cc3)CC2)cc1N1CCCC1,-9
COC(=O)c1sc(NC(=O)CSc2nc(C)nc3sc4c(c23)CCC4)c(C(=O)OC)c1C,-16
CCc1ccccc1NC(=O)COc1ccc(Br)cc1,2
COc1ccc(N2C(=O)C3C4C=CC(C3C2=O)C2C3C(=O)N(c5ccc(OC)cc5)C(=O)C3C42)cc1 (centres undefined),-1
CSC1=NC(=Cc2ccc(N(C)C)cc2)C(=O)S1,125*
COc1ccc2cc3cc(C(=O)N4CCC(N5CCCCC5)CC4)oc3nc2c1,46*
O=C(Nc1c(-c2ccc(F)cc2)nc2ccccn12)c1cccc(C(F)(F)F)c1,-5
O=c1oc(-c2ccc(I)cc2)nc2ccc(Br)cc12,-1
CC1=NNC(=O)C1C(c1ccccc1I)C(C#N)C#N (centres undefined),3
Cc1csc(NC(=O)CSc2nsc(SCC(=O)Nc3nc(C)cs3)c2C#N)n1,75*
COCCNc1ncnc2ccccc12,31*
COC(=O)C(C(=O)OC)c1cc(Br)c2noc3c2c1C(=O)c1ccccc1-3,-57
NC(=O)CN1CCOCCOCCN(CC(N)=O)CCOCC1,-4
O=C(NCc1ccc(Cl)cc1)c1ccc(N2CC3CC(C2)c2cccc(=O)n2C3)c(NS(=O)(=O)c2ccc3c(c2)OCCO3)c1 (centres undefined),-2
CC(=O)Oc1ccc(C(=O)Nc2ccccc2C(=O)O)cc1,1
COc1ccc(Nc2ccc3c4c(ncnc24)-c2ccccc2C3=O)cc1,-72
O=C(Cn1c(=O)n(CC2CCCO2)c(=O)c2ccccc21)Nc1ccccc1[N+](=O)[O-] (centres undefined),3
SMILES,14-3-3g Raf
COc1ccc(C2C3=C(CC(c4ccccc4)CC3=O)Nc3ccc(C)cc3N2C(=O)CCC(=O)O)cc1 (centres undefined),-7
CCC1NC(=O)NC(C)=C1C(C)=O (centres undefined),-7
Cc1cccn2cc(-c3ccc(S(=O)(=O)N(C)C)cc3)nc12,-3
CC1CCN(C(=O)c2c[nH]c3ccc(S(=O)(=O)N4CCCCC4c4cccnc4)cc3c2=O)CC1 (centres undefined),-1
O=C(Cn1cnc2ccccc2c1=O)NCCC(=O)N1CCCC1,6
Cc1nc(N=Nc2ccc(C(=O)O)cc2)c(COP(=O)(O)O)c(C=O)c1O,69*
